Screening results deposited in PubChem BioAssay by several laboratories.
Mtb BioA inh: blocks M. tuberculosis BioA enzyme activity; purified M. tuberculosis BioA enzyme, plate reader; inhibition, % at 9.99 µM; 360,000 tested, 0.096% active; AID 602481; in the data active = inhibition above about 40%
Yp Topo-I inh: Y. pestis Topo-I inhibition via cleavage products; 360,000 tested, 0.064% active; AID 504884; Y. pestis Topo-I cleavage product accumulation, plate reader; activity, % at 10 µM; in the data active = activity above about 50%, passing the limit was not always enough
PfHsp40 rescue: compounds rescuing yeast from Plasmodium falciparum HSP40 toxicity; growth rescue, % at 12.5 µM; S. cerevisiae expressing PfHsp40, growth rescue, ATP luminescence; 340,000 tested, 0.68% active; in the data active = growth rescue above about 28%, passing the limit was not always enough;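 note: yeast W303a lacking pdr1 and pdr3 grown in galactose medium; growth measured after three days at 30 °C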
BH1578 lux ind: inducers of Vibrio cholerae quorum light production without autoinducers; V. cholerae BH1578 lux reporter, luminescence, 6 h; activation, % at 18.7 µM; 350,000 tested, 0.16% active; in the data active = activation mostly above about 9.7%, no sharp cut-off
TcdB GH inh: blocks C. difficile toxin B glycohydrolase activity. P18177. TcdB glycohydrolase enzymatic assay, plate reader. inhibition, % at 9.99 µM. 350,000 tested, 0.24% active. AID 652162; in the data active = inhibition above about 10%
DUSP3 inh: blocks human VHR1 dual specificity phosphatase. AID 1654. recombinant VHR phosphatase, pNPP absorbance. inhibition, % at 13.3 µM. P51452. 290,000 tested, 0.52% active; in the data active = inhibition above about 50%
Target sequence (P51452 whole entry, looked up): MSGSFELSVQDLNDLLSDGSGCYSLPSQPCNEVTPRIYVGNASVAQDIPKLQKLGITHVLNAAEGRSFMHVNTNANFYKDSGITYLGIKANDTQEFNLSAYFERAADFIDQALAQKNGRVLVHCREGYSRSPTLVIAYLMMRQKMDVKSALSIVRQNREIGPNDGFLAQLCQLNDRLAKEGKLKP
Large screens that a line does not name were inactive. The list is not random: actives were taken first. Their share in the collection is about 1.2%.

Cc1cc(C(=O)CSc2nc(N)cc(=O)[nH]2)c(C)n1CC1CCCO1 (stereo not drawn)	TcdB GH inh 12 (no result: DUSP3 inh)
O=C(COC(=O)c1c[nH]c2ccccc12)NC1CCCC1	none (no result: DUSP3 inh)
COc1ccc(-n2c(SCC(=O)Nc3cc(C)on3)nc3c(c2=O)SCC3)cc1OC	DUSP3 inh 57
COc1ccc(-c2nc(CN3CCC(C(=O)N4CCOCC4)CC3)c(C)o2)cc1C	DUSP3 inh 57
COc1cc2c(c(OC)c1OC)-c1ccc(O)c(=O)cc1[C@@H](N)CC2	PfHsp40 rescue 352 (no result: DUSP3 inh)
CCCCSC1=C(C#N)C(c2ccccc2C)CC(=O)N1 (stereo not drawn)	none
CCCCCCCCCCCCN1[C@@H](CC(=O)O)c2cc(F)ccc2S1(=O)=O	PfHsp40 rescue 49 (no result: DUSP3 inh)
COc1ccccc1NC(=O)N1CC[C@@H]2[C@H]1c1cc(-c3ccc(F)cc3)ccc1N(C)[C@H]2CO	none (no result: Yp Topo-I inh, PfHsp40 rescue, BH1578 lux ind, DUSP3 inh)
S=c1nc(-c2sccc2OCc2ccc(Cl)cc2Cl)[nH][nH]1	PfHsp40 rescue 45 (no result: Mtb BioA inh)
O=C1c2ccccc2NC(c2ccc(Cl)cc2Cl)N1O (stereo not drawn)	PfHsp40 rescue 292.3 (no result: TcdB GH inh)
[O-][n+]1onc2c1CCc1c-2nc(-c2ccccc2)n1OCc1ccccc1	none (no result: TcdB GH inh)
Clc1ccc(C2=Nn3c(nnc3-c3n[nH]c4c3CCC4)SC2)cc1	none (no result: TcdB GH inh)
CCCNC1=C(N(C(C)=O)c2cccc(F)c2)C(=O)c2ccccc2C1=O	PfHsp40 rescue 49
CCCc1ccc(Oc2cc(NN3CCCCC3)c([N+](=O)[O-])cc2[N+](=O)[O-])cc1	none
Cc1ccnc(N2C(=O)c3ccccc3C2=O)c1	TcdB GH inh 15
O=C(N/N=C/c1c(O)n(Cc2ccc(F)cc2)c(=O)[nH]c1=O)c1ccccc1O	PfHsp40 rescue 55
O=C(NCCCn1ccnc1)Nc1ccc(Cl)c(Cl)c1	PfHsp40 rescue 45.6 (no result: BH1578 lux ind, TcdB GH inh)
CC1CCCN(S(=O)(=O)c2ccc(Br)s2)C1 (stereo not drawn)	none
Cc1ccc2oc(=O)c3cc(C(=O)NCCN4CCc5ccccc5C4)sc3c2c1	none
C=CCNC(=O)C1(S(=O)(=O)c2ccccc2)CC=CC1	none
Cc1ccc(NC(=O)C(C)N2C(=O)C3C4CC(C(Br)C4Br)C3C2=O)cc1 (stereo not drawn)	BH1578 lux ind 38 (no result: TcdB GH inh)
O=C(O)c1ccc(/C=N/NC(=S)NCCN2CCOCC2)cc1	TcdB GH inh 11
CCOC(=O)c1ccc(-c2ccc(C3Nc4ccccc4C(=O)N3O)o2)cc1 (stereo not drawn)	PfHsp40 rescue 364.4
Cc1ccc(C(=O)C2CCN(CC(=O)NCc3ccc(F)cc3)CC2)cc1	DUSP3 inh 53
CCS(=O)(=O)N1CCC2(CC1)CN(Cc1cc(F)ccc1F)[C@H](CO)c1c2c2ccc(OC)cc2n1C	none (no result: Mtb BioA inh, Yp Topo-I inh, PfHsp40 rescue, BH1578 lux ind, DUSP3 inh)
C[C@H]1CN([C@@H](C)CO)C(=O)c2cc(C#CCN(C)C)cnc2O[C@@H]1CN(C)C(=O)c1cccc(F)c1	none (no result: Yp Topo-I inh, PfHsp40 rescue, BH1578 lux ind, DUSP3 inh)
Cc1ccc(/C=C/C(=O)N2CCC(Cc3ccccc3)CC2)cc1	Yp Topo-I inh 51 (no result: Mtb BioA inh, TcdB GH inh)
CCCC(=O)N/C(N)=N/c1nc(C)c2ccccc2n1	none
O=C(C[C@H]1C[C@@H]2c3cc(NC(=O)c4ccc5c(c4)OCO5)ccc3O[C@@H]2[C@H](CO)O1)NCc1cccc(F)c1	none (no result: Yp Topo-I inh, PfHsp40 rescue, BH1578 lux ind, DUSP3 inh)
O=C(Nc1cc(-c2ccccc2)[nH]n1)c1ccccc1F	none (no result: PfHsp40 rescue)
COc1ccc(/C=N/Nc2nc3ccccc3[nH]2)cc1OC	PfHsp40 rescue 75
COc1ccc(Cn2c(O)c(/C=N/NC(=O)c3ccccc3O)c(=O)[nH]c2=O)cc1	none (no result: Mtb BioA inh)
COc1ccc(Cl)cc1S(=O)(=O)N1CCCC(C(=O)NCCc2ccccc2)C1 (stereo not drawn)	none
Cc1ccnc(N2C(=O)c3cccc4c([N+](=O)[O-])ccc(c34)C2=O)c1	none
N#C/C(=C/c1ccc(N2CCOCC2)o1)c1nc2ccccc2[nH]1	DUSP3 inh 53 (no result: TcdB GH inh)
C#CCOCCOCCOCCNc1nc(N2CCN(C(=O)CCCCCCCCCCNC(=O)[C@@H](CCSC)n3cc(CCO)nn3)CC2)nc(N2CCN(C(=O)CCCCCCCCCCNC(=O)[C@H](CO)n3cc(CCCCCN)nn3)CC2)n1	PfHsp40 rescue 85 (no result: TcdB GH inh, DUSP3 inh)
O=C(NC1=NCCS1)c1ccccc1Cl	none
CCCCn1c(N)c(-c2nc3ccccc3o2)c2c([N+](=O)[O-])nn(CC)c(=O)c21	none (no result: Mtb BioA inh)
Clc1ccc(OCc2nc3ccccc3[nH]2)cc1	none
CC(=NNC(=S)N1CC2CCC(CC2)C1)c1nccs1	PfHsp40 rescue 126 (no result: Mtb BioA inh, DUSP3 inh)
Cc1c(C(=O)NCCSCc2c(F)cccc2Cl)cnn1-c1ccc(F)cc1	none
Cc1oc(-c2ccccc2)cc1C(=O)Nc1ccccc1	BH1578 lux ind 17 (no result: TcdB GH inh)
O=C1NC(Cc2ccccc2)c2nc3cc(F)ccc3c(=O)n2-c2cc3ccccc3cc21 (stereo not drawn)	Yp Topo-I inh inconclusive (no result: PfHsp40 rescue, DUSP3 inh)
Cc1cc(C)cc(Nc2cc(C)nc3ncnn23)c1	none (no result: PfHsp40 rescue, DUSP3 inh)
COc1ccc(S(=O)(=O)Nc2cccc3c2O[C@@H](CN(C)C(=O)Nc2ccc(F)cc2)[C@H](C)CN([C@H](C)CO)C3=O)cc1	none (no result: Yp Topo-I inh, PfHsp40 rescue, BH1578 lux ind, DUSP3 inh)
Clc1cccc(N/N=C(\Cc2nc3ccccc3[nH]2)c2ccccc2)c1	PfHsp40 rescue 426 (no result: TcdB GH inh)
O=C(NCC1CC1(Cl)Cl)Nc1ccc(Cl)c(Cl)c1 (stereo not drawn)	PfHsp40 rescue 303.8
CCOC(=O)CSC1=NC(=O)/C(=C\c2ccc(Cl)cc2)S1	PfHsp40 rescue 40 (no result: TcdB GH inh)
Cc1c(C)c2cccnc2c2ncccc12	PfHsp40 rescue 76 (no result: TcdB GH inh, DUSP3 inh)
O=C(C[C@H]1C=C[C@@H](NC(=O)C2CCC2)[C@H](CO)O1)NC1CCCCC1	none (no result: Yp Topo-I inh, PfHsp40 rescue, BH1578 lux ind, DUSP3 inh)
Nc1ccc2c(c1)Cc1ccccc1-2	none (no result: TcdB GH inh)
CCOC(=O)/C=C1/N(C)c2ccccc2C1(C)C	none
COc1ccc(-n2c(SCC(=O)Nc3cc(C)on3)nc3c(c2=O)SCC3)cc1	none
Cc1c(CNC(=O)c2c([N+](=O)[O-])cnn2C)cnn1C	TcdB GH inh 24
CCN1CCN(C(=O)/C=C/c2ccc3c(c2)OCO3)CC1	none
CCOC(=O)C1=C(C)NC(=O)NC1c1ccc(-c2ccc(F)cc2)o1 (stereo not drawn)	DUSP3 inh 51.9 (no result: Mtb BioA inh)
COc1ccc(C2=NN(c3ccc(C(=O)O)cc3)C(c3ccc(OC)c(OC)c3)C2)cc1 (stereo not drawn)	PfHsp40 rescue 112.3 (no result: Mtb BioA inh)
